Source: PubChem (National Center for Advancing Translational Sciences (NCATS))
Hits are enriched below; roughly 19% of the tested compounds scored in any of these assays.
DT40 TDP1 no CPT: qHTS for Inhibitors of human tyrosyl-DNA phosphodiesterase 1 (TDP1): qHTS in cells in absence of CPT; DT40 Tdp1-/- hTDP1 cells, no CPT, ATP luminescence, 48 h; Potency, µM (top dose mostly 46.2 µM), for inactives: at the top dose activity change, negative = growth inhibition, actives largely listed as inhibitors; 420,000 tested, 15% active; AID 686978, 2013; note: potency is the fitted concentration of half-maximal effect; nearly all actives have a fitted effect of over 55% in size
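No-CPT arm: Tdp1-/-;hTDP1 DT40 cells (400/well) plus compounds, incubated ≥48 hr at 37 °C. Readout CellTiter-Glo luminescence.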
ELG1 repair inh: qHTS screen for small molecules that inhibit ELG1-dependent DNA repair in human embryonic kidney (HEK293T) cells expressing luciferase-tagged ELG1; HEK293T ELG1-luciferase reporter, luminescence, 16 h; DNA damage induced by 5-fluorouridine; Potency, µM (top dose mostly 46.1 µM), for inactives: at the top dose activity change, negative = inhibition, actives largely listed as inhibitors; 330,000 tested, 2.3% active; AID 504467, 2011; note: potency is the fitted concentration of half-maximal effect; nearly all actives have a fitted effect of over 55% in size
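In this reporter screen, reduction of luminescence relative to DMSO vehicle indicated activity. Compounds and 5-fluorouridine were added together to 2,000 cells per well, incubated for 16 hr at 37 °C, then developed with ONE-Glo.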
IL-1B inflam inh: qHTS for Inhibitors of Inflammasome Signaling: IL-1-beta AlphaLISA Primary Screen; activity change, % at 57.5 µM; 360,000 tested, 4.7% active; THP-1 LPS/ATP IL-1B secretion, AlphaLISA, 16 h; hits give low values; in the data active = activity change below about -50%; inconclusive = mostly about -30% to -49%
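THP-1 cells pretreated 1 hr with compounds (up to 57.5 uM final), then stimulated with LPS (250 ng/mL final) plus ATP (1.25 mM final); secreted IL-1B measured by AlphaLISA after 16 hr, decreased signal indicating inhibition.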
Giardia killer: Small Molecules that selectively kill Giardia lamblia: qHTS; Giardia lamblia trophozoite viability; 340,000 tested, 0.15% active; activity change, % at 7.66 µM, hits read low; in the data active = activity change below about -80%; inconclusive = between about -30% and that limit;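 note: parasites exposed to compound for two days anaerobically before the ATP read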
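Anaerobic 48 hrs incubation at 37 deg C of 100 trophozoites/well with test compounds; ATPLite 1-Step luminescence, 15-30 min RT, reports cellular ATP as viability.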
TDP1 inh: qHTS Assay for Inhibitors of Tyrosyl-DNA Phosphodiesterase (TDP1); recombinant TDP1, AlphaScreen DNA substrate cleavage; Potency, µM (series often up to 130 µM), for inactives: at the top dose activity change, negative = inhibition, usual class: inhibitors; 350,000 tested, 0.28% active; note: potency is the fitted concentration of half-maximal effect; nearly all actives have a fitted effect of over 40% in size
Target sequence (Q9NUW8 whole entry, looked up): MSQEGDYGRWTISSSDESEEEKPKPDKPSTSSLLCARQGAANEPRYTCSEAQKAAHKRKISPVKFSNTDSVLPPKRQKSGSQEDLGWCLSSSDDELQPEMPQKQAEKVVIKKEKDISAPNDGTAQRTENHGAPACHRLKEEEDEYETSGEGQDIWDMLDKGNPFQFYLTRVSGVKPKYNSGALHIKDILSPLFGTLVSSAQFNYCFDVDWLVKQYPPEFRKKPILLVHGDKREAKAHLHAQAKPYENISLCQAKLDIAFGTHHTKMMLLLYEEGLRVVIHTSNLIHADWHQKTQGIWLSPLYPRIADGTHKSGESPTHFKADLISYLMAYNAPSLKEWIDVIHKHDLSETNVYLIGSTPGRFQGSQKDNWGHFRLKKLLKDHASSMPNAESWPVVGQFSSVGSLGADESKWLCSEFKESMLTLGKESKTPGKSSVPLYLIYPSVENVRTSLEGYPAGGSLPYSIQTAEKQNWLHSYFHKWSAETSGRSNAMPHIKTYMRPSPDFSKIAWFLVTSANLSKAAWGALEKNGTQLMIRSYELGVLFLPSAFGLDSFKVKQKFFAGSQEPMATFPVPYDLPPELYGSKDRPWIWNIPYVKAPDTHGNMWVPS
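Here, a 5' biotin and 3' phosphotyrosine-FITC DNA oligonucleotide reports Tdp1 activity: intact substrate bridges AlphaScreen beads, while cleavage leaves a 3' phosphate and drops signal. All incubations at room temperature.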
TDP1 cell CPT: qHTS for Inhibitors of human tyrosyl-DNA phosphodiesterase 1 (TDP1): qHTS in cells in presence of CPT. chicken DT40 Tdp1-/-;hTDP1 cells + 20 nM CPT, ATP luminescence, 48 h. Potency, µM (highest dose often 46.2 µM), without a hit: at the top dose activity change, negative = growth inhibition, hits mostly inhibitors. 420,000 tested, 12% active. AID 686979, 2013; note: potency is the fitted concentration of half-maximal effect; nearly all actives have a fitted effect of over 55% in size
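Cell growth measured by CellTiter-Glo luminescence after a minimum 48 h, 37 C compound exposure with 20 nM CPT in Tdp1-knockout DT40 cells stably expressing hTDP1, seeded 400/well; qHTS titration format.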
Numbers without * were called inactive; i = inactive; ? = inconclusive; . = not tested or not shown; [ ] = remark or other dose. Unless noted, calls come from the whole dose curve; as a rule, active = well fitted curve in the direction sought with a large enough effect; inconclusive = small, poorly fitted or top-dose-only effect, or another doubt; inactive = no such curve, though single readings can be large; an effect the other way counts as inactive or inconclusive. % is set by controls: 0 for no effect and ±100 for the full control effect.

SMILES	DT40 TDP1 no CPT	ELG1 repair inh	IL-1B inflam inh	Giardia killer	TDP1 inh	TDP1 cell CPT
CCOc1ccc(CCN2C(=S)N([C@@H](CC(C)C)CN3CCC[C@@H]3CN3C(=S)NC[C@@H]3Cc3ccccc3)C[C@@H]2Cc2ccc(O)cc2)cc1	13µM*	.	-65*	.	.	15µM*
Cc1cccc(C(=S)N2CCOCC2)n1	2%	10%	-14	-18	1%	14%
O=C(NCCc1ccc(F)cc1)C(=O)NCC(c1cccs1)S(=O)(=O)c1cccs1 (stereo unspecified)	26µM*	.	.	.	-3%	?
C=CCn1cccc(C(=O)Nc2cc(OC)ccc2OC)c1=O	-13%	-7%	-8	9	12%	14%
CC(C)=CCCC1=CC[C@H](C(=O)O)[C@H](C(=O)O)C1	0%[9.04 µM]	.	.	.	-2%	3%[9.04 µM]
Cc1ccccc1C(=O)N1CCc2cc(-c3csc(NC(=O)CN4CCCC4)n3)ccc21	?	?	22	4	.	?
COc1ccc(/C=C(\C#N)C(=O)N2CCOCC2)cc1Br	-6%	0%	-68*	-2	1%	3%
Cc1cc(C)n(CCc2nc(-c3cccs3)cs2)n1	?	?	8	-7	1%[56.1 µM]	?
Cc1ccc(S(=O)(=O)Oc2cccc([N+](=O)[O-])c2)cc1	?	.	-19	-12	.	10µM*
Cn1c(-c2ccncc2)nc2cc(C(=O)N[C@H]3CCCCNC3=O)cc(NC(=O)C3CCC3)c21	?	.	.	.	.	-4%
O=C(NCc1ccccc1)C(c1ccco1)N1CCN(c2ccccc2F)CC1 (stereo unspecified)	?	.	-59*	.	.	?
COCCN(C(=O)COC(=O)c1c(C)nn(-c2ccccc2)c1C)c1c(N)n(Cc2ccccc2)c(=O)[nH]c1=O	1%	.	-22	.	.	-14%
CCOc1ccc(CNC(=O)Cn2nc(C)c3nn(-c4ccc(Cl)cc4)c(C)c3c2=O)cc1	-1%	.	.	.	5%	-8%
CCC(=O)Nc1cccc(C2=NOC3(C2)C[C@@H](C(N)=O)N(C(=O)C(c2ccccc2)c2ccccc2)C3)c1 (stereo partly specified)	-1%	11%	-1	9	2%	-1%
Cc1cccc(NC(=O)c2oc3ccccc3c2NC(=O)Cc2coc3c(C)c(C)ccc23)c1	?	.	.	.	6%	?
COc1cccc(C=NNC(=O)c2ccncc2)c1O	0.18µM*	.	185	5	.	0.92µM*
COc1ccc(NC(=O)c2ccc(-n3c(C)ccc3C)cc2)c(OC)c1	?	?	-75*	12	-10%	?
COc1ccc(-n2c(Cc3ccccc3)nnc2SCC(=O)N2CCCc3ccccc32)cc1	?	?	?	1	5%	?
CCCNC(=O)C(Cc1ccc(Br)cc1)NC(=O)c1ccc(C#N)cc1 (stereo unspecified)	-16%	13%	0	-2	2%	-25%
Cc1ccc(-c2nnc(NCc3nc4ccccc4[nH]3)c3ccccc23)cc1S(=O)(=O)N(C)C	23µM*	10µM*	-3	2	5%	10µM*
CCOC(=O)CNC(=O)CCc1nnc2ccc(N3CCC(C)CC3)nn12	?	-3%	-8	0	.	23µM*
COCCNC(=S)N/N=C(\C)c1ccc(C)c([N+](=O)[O-])c1	1.5µM*	-12%	-65*	12	9%	1.3µM*
O=c1c2c3c(sc2nnn1Cc1ccc(Br)cc1)CCCC3	?	.	.	.	-1%	-21%
COc1ccccc1N1CCN(c2ncnc3c2oc2ccccc23)CC1	5.2µM*	?	35	21	7%	3.7µM*
O=C(COC(=O)c1ccco1)NCc1ccc(F)cc1	-17%	-6%	-1	-1	-5%	4%
SMILES	DT40 TDP1 no CPT	ELG1 repair inh	IL-1B inflam inh	Giardia killer	TDP1 inh	TDP1 cell CPT
CC1CC(C)(C)N(C(=O)CSc2ccc(-c3ccc(F)cc3)nn2)c2ccccc21 (stereo unspecified)	22µM*	?	-90*	-14	-6%	?
Cc1cc(/C=N/n2cnnc2)c(C)n1-c1ccc(OCc2ccccc2F)cc1	13µM*	-2%	-85*	-12	5%	21µM*
Cc1oc(-c2ccccc2Cl)nc1CSc1nc2ncccc2[nH]1	?	.	.	.	1%	?
CCCCCn1c(Sc2ncccn2)nc2c1c(=O)[nH]c(=O)n2C	?	-8%	14	6	0%	-4%
COc1ccc(CNC(=O)Cn2nc(C)c3c(C)n(-c4ccc(C)cc4)nc3c2=O)cc1OC	-9%	21µM*	-8	18	.	-26%
COc1cccc(CNC(=O)c2ccc(Cn3c(SCc4ccccc4)nc4cccnc43)cc2)c1	?	.	.	.	-6%	8.2µM*
COc1ccc(C2=C(C)C(=NCCCN3CCN(c4cc(C)ccc4C)CC3)NS2(=O)=O)cc1	-103%	.	.	.	9%	4.6µM*
Cc1ccccc1NC(=O)c1c(C)oc2ccc(O)c(CN3CCCCCC3)c12	21µM*	.	.	.	4%	23µM*
COCc1c(Br)c(C)nc(OCC(=O)N/N=C/c2cc(C)n(-c3ccc([N+](=O)[O-])cc3)c2C)c1C#N	-11%	-8%	8	-9	4%	?
Cc1ccc(/C=N/Nc2nc3ccccc3[nH]2)s1	?	?	-108*	26	8%	15µM*
